Most compounds without a hit are left out; they make up all but 27% or so of the library.
CYP2C19 act: human CYP2C19 activators, primary screen, biochemical, luminescence. Cytochrome P450 2C19 (Homo sapiens), P33261. activation factor at 5 µM. 96,000 tested, under 10 active. recombinant CYP2C19, luciferin-H EGE luminescence; active compounds read high; 0 = fully inhibited enzyme, 1 = untreated enzyme;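 active = activation factor of at least 2 at 5 µM in the primary screen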;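 note: 0 = wells with 2.5 mM tranylcypromine and 1 = vehicle-only wells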
Target sequence (P33261 whole entry, looked up): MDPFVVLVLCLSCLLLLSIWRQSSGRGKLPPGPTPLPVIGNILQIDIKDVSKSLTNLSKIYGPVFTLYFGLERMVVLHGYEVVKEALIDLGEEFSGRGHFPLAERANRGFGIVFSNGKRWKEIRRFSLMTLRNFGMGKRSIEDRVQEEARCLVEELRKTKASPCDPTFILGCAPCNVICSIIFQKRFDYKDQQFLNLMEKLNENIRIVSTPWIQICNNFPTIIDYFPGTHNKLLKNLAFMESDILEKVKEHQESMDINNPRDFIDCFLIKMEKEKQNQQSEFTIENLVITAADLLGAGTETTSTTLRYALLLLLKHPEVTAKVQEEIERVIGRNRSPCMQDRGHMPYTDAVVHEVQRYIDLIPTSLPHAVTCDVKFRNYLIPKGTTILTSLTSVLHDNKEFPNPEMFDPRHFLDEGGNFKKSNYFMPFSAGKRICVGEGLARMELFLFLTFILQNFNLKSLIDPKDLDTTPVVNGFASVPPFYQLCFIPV
Cav3 T inh: Cav3.2 calcium influx blockers – cell-based, Fluo-4 calcium fluorescence, FDSS, MLSMR library, primary screen; Voltage-dependent T-type calcium channel subunit alpha-1H (Homo sapiens), O95180; Cav3.2-expressing cells; active compounds read low; B-score at 10 µM; 4% of 100,000 active; AID 449739, 2010;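 active = single-dose well whose peak fluorescence ratio is a statistical outlier from its plate by either plate-standardised score or position-corrected B-score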
CYP2C9 inhib: blockers of cytochrome P450 2C9 activity – biochemical, luminescence, ADME assay, primary screen; P11712; CYP2C9 Supersomes, luciferin-H conversion; inhibition, % at 5 µM; 20% of 96,000 active; AID 777, 2007;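 active = blocking of liver enzyme CYP2C9 beyond about 50% at 5 µM, limit read from the data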
CYP2C19 inh: blockers of cytochrome P450 2C19 activity – biochemical, luminescence, ADME assay, primary screen. inhibition, % at 5 µM. CYP2C19 Supersomes, luciferin-H EGE luminescence, 30 min. AID 778, 2007. 21% of 96,000 active. P33261;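 active = CYP2C19 inhibition above a set limit at 5 µM in the primary screen, cut at about 50% in these data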;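 note: plate controls were negative control wells for no effect and 2.5 mM tranylcypromine positive control for full effect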
CYP2C9 activ: human CYP2C9 activators, primary screen, biochemical, luminescence; Cytochrome P450 2C9 (Homo sapiens), P11712; recombinant CYP2C9, luciferin-H conversion; active compounds read high; factor 1 = untreated enzyme, 0 = blocked; 1.4% of 96,000 active; activation factor at 5 µM; AID 1024, 2008;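 active = activation factor of 2 or more for CYP2C9 at a 5 µM dose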;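 note: 0 = sulfaphenazole-blocked wells and 1 = vehicle-only wells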
Numbers without * were called inactive.

What do the screens show for `CCC1(C)Cc2c(sc3nnn(CC(=O)Nc4ccc(C)cc4)c(=O)c23)CO1` (stereo unspecified)?
CYP2C19 act: 0.6; Cav3 T inh: -2.56; CYP2C9 inhib: 41.9; CYP2C19 inh: 43.7; CYP2C9 activ: 0.6

What do the screens show for `Cc1cccc2cc(CN(Cc3cccs3)Cc3nnnn3Cc3ccccc3)c(=O)[nH]c12`?
CYP2C19 act: 0.4; CYP2C9 inhib: 41.7; CYP2C19 inh: 64.7*; CYP2C9 activ: 0.6

How did CCOc1ccccc1CN1C(=O)c2ccccc2C1C(=O)NC(C)CC (stereo unspecified) do in these assays?
CYP2C19 act: 1; Cav3 T inh: 0.0586; CYP2C9 inhib: 1.0; CYP2C19 inh: -1.5; CYP2C9 activ: 1

Results for Nc1ccccc1C#CCCCCO ?
Cav3 T inh: 0.0392

Results for O=C(O)C1CC(=O)N(Cc2cccs2)C1 (stereo unspecified) ?
CYP2C19 act: 1.2; Cav3 T inh: 0.916; CYP2C9 inhib: -17.2; CYP2C19 inh: -23.0; CYP2C9 activ: 1.2

How did c1ccc(Cn2nnc3c(NCC4CCCO4)ncnc32)cc1 (stereo unspecified) do in these assays?
CYP2C19 act: 0.7; Cav3 T inh: -0.0136; CYP2C9 inhib: -138.5; CYP2C19 inh: 32.6; CYP2C9 activ: 2.4*

Results for CCCc1cc(Nc2ccccc2OCC)n2ncnc2n1 ?
CYP2C19 act: 0.6; Cav3 T inh: 0.073; CYP2C9 inhib: 2.7; CYP2C19 inh: 39.7; CYP2C9 activ: 1

How did O=C(CNS(=O)(=O)c1ccc(Br)s1)N1CCN(c2ncccn2)CC1 do in these assays?
CYP2C19 act: 0.6; Cav3 T inh: 1.84; CYP2C9 inhib: 61.4*; CYP2C19 inh: 42.0; CYP2C9 activ: 0.4

How did COc1cccc(C2NC(=O)c3ccccc3O2)c1OC (stereo unspecified) do in these assays?
CYP2C19 act: 0.1; Cav3 T inh: -0.388; CYP2C9 inhib: 29.7; CYP2C19 inh: 85.7*; CYP2C9 activ: 0.7

How did Cc1cc2oc(=O)cc(COC(=O)c3n[nH]c4ccccc34)c2cc1C do in these assays?
CYP2C19 act: 0.9; CYP2C9 inhib: 76.3*; CYP2C19 inh: 13.6; CYP2C9 activ: 0.2

How did COc1ccc(OC)c(NC(=O)Cn2cccc2)c1 do in these assays?
CYP2C19 act: 0.7; Cav3 T inh: -0.0623; CYP2C9 inhib: 30.3; CYP2C19 inh: 28.3; CYP2C9 activ: 0.7

How did CCOc1ccccc1C1C(C#N)=C(N)SC(N)=C1C#N do in these assays?
CYP2C19 act: 0.5; CYP2C9 inhib: -7.2; CYP2C19 inh: 51.5*; CYP2C9 activ: 1.1

What do the screens show for `O=C(NCc1ccncc1)Nc1ccccc1Cl`?
CYP2C19 act: 0.1; Cav3 T inh: 0.822; CYP2C9 inhib: 81.4*; CYP2C19 inh: 88.8*; CYP2C9 activ: 0.2

What do the screens show for `CCn1cc(Br)c(C(=O)Nc2ccc(Cl)cc2Cl)n1`?
CYP2C19 act: 0.3; Cav3 T inh: -0.845; CYP2C9 inhib: 45.8; CYP2C19 inh: 74.1*; CYP2C9 activ: 0.5

How did O=C(Nc1ccccc1N1CCN(C(=O)c2ccccc2)CC1)c1cc(Br)ccc1Cl do in these assays?
CYP2C19 act: 0.3; Cav3 T inh: -1.89; CYP2C9 inhib: 81.8*; CYP2C19 inh: 71.3*; CYP2C9 activ: 0.2

Results for COc1ccc(S(=O)(=O)n2ccc(C(C)Oc3ccc(-c4ccccc4)c(F)c3)n2)cc1 (stereo unspecified) ?
CYP2C19 act: 0.8; Cav3 T inh: -2.44; CYP2C9 inhib: 91.9*; CYP2C19 inh: 17.0; CYP2C9 activ: 0.1

What do the screens show for `COc1ccc(CNC(=O)COC(=O)C2=COCCO2)cc1`?
CYP2C19 act: 0.6; Cav3 T inh: 1.35; CYP2C9 inhib: 8.2; CYP2C19 inh: 38.9; CYP2C9 activ: 0.9

What do the screens show for `COc1ccc(-n2c(COc3ccc4ccccc4c3)nnc2SCC(=O)NCc2ccco2)cc1`?
CYP2C19 act: 0.5; Cav3 T inh: -6.38*; CYP2C9 inhib: 51.5*; CYP2C19 inh: 46.5; CYP2C9 activ: 0.5

How did O=[N+]([O-])c1ccc(N2CCCCC2)cc1N1CCOCC1 do in these assays?
CYP2C19 act: 0.7; CYP2C9 inhib: 29.9; CYP2C19 inh: 27.7; CYP2C9 activ: 0.7

How did Cc1nn(CC(=O)NCc2ccc(OC(C)C)cc2)c(=O)c2cc3occc3n12 do in these assays?
CYP2C19 act: 0.9; CYP2C9 inhib: -31.7; CYP2C19 inh: 8.2; CYP2C9 activ: 1.3

What do the screens show for `CCOC(=O)C1=C(C)NC(C)=C(C(=O)OCC)C1C(=O)OCC(=O)N1c2ccccc2CC1C` (stereo unspecified)?
CYP2C19 act: 0.1; Cav3 T inh: -2.63; CYP2C9 inhib: 99.9*; CYP2C19 inh: 92.7*; CYP2C9 activ: 0

Results for COC(C[C@H](O)[C@H](C)[C@@H](O)COCc1ccccc1)OC ?
Cav3 T inh: -0.00255

Results for CC(C)n1c2ccccc2c2nc3ccccc3nc21 ?
CYP2C19 act: 1; Cav3 T inh: -0.241; CYP2C9 inhib: 14.9; CYP2C19 inh: 4.3; CYP2C9 activ: 0.9

How did Cc1ccc(CCC2C3=C(CCCC3=O)OC3=C2C(=O)CCC3)cc1 do in these assays?
CYP2C19 act: 0; Cav3 T inh: -2.32; CYP2C9 inhib: 75.1*; CYP2C19 inh: 95.3*; CYP2C9 activ: 0.2

How did C=CCNc1nc(N)c(C(=O)Nc2cc(C)on2)s1 do in these assays?
CYP2C19 act: 0.9; Cav3 T inh: 0.387; CYP2C9 inhib: 3.3; CYP2C19 inh: 7.7; CYP2C9 activ: 1

Results for COc1cc(C)c(Cl)cc1S(=O)(=O)NCc1ccco1 ?
CYP2C19 act: 0; Cav3 T inh: -0.907; CYP2C9 inhib: -100.2; CYP2C19 inh: 97.6*; CYP2C9 activ: 2*

How did COc1cccc(/C=C/C(=O)c2ccc[nH]2)c1 do in these assays?
CYP2C19 act: 0.3; CYP2C9 inhib: 17.0; CYP2C19 inh: 69.8*; CYP2C9 activ: 0.8

Results for Cc1ccc(S(=O)(=O)Nc2cc(C(=O)N3CCOCC3)ccc2N2CCCCC2)cc1 ?
CYP2C19 act: 0.6; Cav3 T inh: -2.93; CYP2C9 inhib: 57.2*; CYP2C19 inh: 36.8; CYP2C9 activ: 0.4

What do the screens show for `CCCOc1ccc(NC2=CC(=O)CC(C)(C)C2)cc1`?
CYP2C19 act: 0.6; Cav3 T inh: 0.0228; CYP2C9 inhib: 78.9*; CYP2C19 inh: 37.3; CYP2C9 activ: 0.2

Results for Cc1nc2ccccc2c(=O)n1NCc1cccs1 ?
CYP2C19 act: 0.3; Cav3 T inh: -0.0783; CYP2C9 inhib: 21.4; CYP2C19 inh: 74.6*; CYP2C9 activ: 0.8

How did COC(=O)CC1SCCNC1=O (stereo unspecified) do in these assays?
CYP2C19 act: 1.2; Cav3 T inh: -0.98; CYP2C9 inhib: -17.9; CYP2C19 inh: -17.5; CYP2C9 activ: 1.2

How did COC(C[C@@H]1O[C@H]1[C@@H](O)COCc1ccccc1)OC do in these assays?
Cav3 T inh: -1.19

How did Cn1c(SCc2ccccc2F)nnc1-c1cnccn1 do in these assays?
CYP2C19 act: 0.4; Cav3 T inh: -0.00695; CYP2C9 inhib: -3.5; CYP2C19 inh: 62.1*; CYP2C9 activ: 1

How did COc1ccc(NC(=O)COC(=O)[C@@H]2CCCN2C(=O)c2cccs2)c(OC)c1 do in these assays?
CYP2C19 act: 0.6; Cav3 T inh: 0.103; CYP2C9 inhib: 56.1*; CYP2C19 inh: 42.5; CYP2C9 activ: 0.4

What do the screens show for `COc1cc(OC)c(S(=O)(=O)NCc2ccco2)cc1S(=O)(=O)NCc1ccco1`?
CYP2C19 act: 1.1; Cav3 T inh: 0.0109; CYP2C9 inhib: -6.8; CYP2C19 inh: -8.7; CYP2C9 activ: 1.1

Bioassay records as filed in PubChem BioAssay.
